# According to the supplement of paper PMC10338343:
# ± gives the standard deviation.
# System: MILI (PIWIL2) piRISC loaded with L1MC piRNA (26 nt)
# Assay: pre-steady-state target cleavage rate (min^-1); guide: L1MC piRNA 5'p-UAACUAAAUACUAUGCAAGCUGUAGG; MIWI and MILI are mouse PIWI proteins and EfPiwi is from a freshwater sponge; tags in brackets are library labels; higher = faster piRNA-guided slicing of the target
# Settings: auxiliary factor: 500 nM mouse GTSF1
# In short: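 The pre-steady-state cleavage rate was obtained by Cleave-'n-Seq with a burst-and-steady-state fit. A transcribed, DNA-blocked target RNA library (0.1 nM) was mixed with 1 nM active affinity-purified piRISC carrying one synthetic guide, with or without 500 nM GTSF1 partner protein, in HEPES–potassium acetate buffer at 33 °C for 0–8 or 0–960 min. Uncleaved targets were sequenced and normalised to depth and to weakly complementary targets, with three trials pooled and k3 capped at 0.0001 min^-1.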
row,Sequence,pre-steady-state target cleavage rate
1,UCCUGGAACGGCUUGCAUAGUAUUUAGUUA,0.259 ± 0.017
2,UCCUGGAUGAGCUUGCAUAGUAUGUAGUUA,0.162 ± 0.033
3,UCCUGGAUGAGGUUGCAUAGUAAUUAGUUA,0.117 ± 0.032
4,UCCUGGAUCAGCUAGCUUAGUAUUUAGUUA,0.214 ± 0.018
5,UCCUCCUACUGCUUGCAUAGAAUUUAGUUA,0.0415 ± 0.0062
6,UCCUGGAUGAGCUUUCAUAGUAUUUAGUUA,0.15 ± 0.018
7,UCCUGGAUGAGCUAGCAUAGUUUUUAGUUA,0.0185 ± 0.0066
8,UCCUCCUUGUGCUUGCAUAGUAUUUAGUUA,0.157 ± 0.012
9,UCCUCCUUCAGCAUGCAUAGUAUUUAGUUA,0.265 ± 0.017
10,UCCUCCUUGAGCUUGCAUAGUAUUUAGUAA,0.217 ± 0.025
11,UCCUCCUACAGCUUGCAUAGAUUUUAGUUA,0.0522 ± 0.012
12,UCCUGGAUGUGCUUGCACAGUAUUUAGUUA,0.13 ± 0.01
13,UCCUCGAUCAGCUUGCAUAGUAUUUAGUUA,0.316 ± 0.017
14,UCCUCCUACAGCUUGCAUAGUAUUUAGUA,0.177 ± 0.021
15,UCCUCCUAUAGCUUGCAUAGUAUUUAGUUA,0.244 ± 0.015
16,UCCUGGAUGAGCUUGCUUAGUAAUUAGUUA,0.191 ± 0.019
17,UCCUGGAUGUGGUUGCAUAGUUUUUAGUUA,0.0125 ± 0.0086
18,UCCUGGAUCAGGUUGCAUAGUUUUUAGUUA,0.023 ± 0.0088
19,UCCUGGUACAGCUUGGAUAGUAAUUAGUUA,0.226 ± 0.057
20,UCCUGGAUGAGGUUGCAUAGUAUUUAGUUA,0.129 ± 0.015
21,UCCUGGAUCAGCUUGCAUAGUCUUUAGUUA,0.191 ± 0.011
22,UCCUGGAUCAGCUUGCAUAGUAUUAUGUUA,0.122 ± 0.021
23,UCCUGCUACAGCUUGCACAGUAUUUAGUUA,0.157 ± 0.015
24,UCCUGCUACAGCUUGCUAAGUAUUUAGUUA,0.176 ± 0.018
